Screens (PubChem BioAssay)
3T3 cytotox: cytotoxic compounds in NIH 3T3 cells; NIH 3T3 viability, CellTiter-Glo ATP luminescence, 48-72 h; Potency, µM (series often up to 96.7 µM), actives largely listed as inhibitors; hit rate 4.3% among 94,000; further: nearly all actives have a fitted effect of over 55% in size
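Luminescent ATP readout (CellTiter-Glo, 10 min RT) after 48 or 72 hr compound exposure of NIH 3T3 cells seeded at 400 cells/well in 1536-well format; quantitative HTS.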
NPR1 antag: antagonists of human natriuretic peptide receptor Npr1; Potency, µM (series often up to 46.3 µM), usual class: inhibitors; P16066; HEK293 hNpr1 GloSensor cGMP, ANP-stimulated luminescence; hit rate 1.6% among 76,000; calls by dose curve; further: nearly all actives have a fitted effect of over 60% in size
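Compound pre-incubated 30 min at room temperature on GloSensor-loaded HEK293 cells stably carrying hNpr1 and the pGS-40F cGMP biosensor. Stimulation uses hNppA at 0.1 nM final; luminescence is taken at baseline and 20 min post-agonist.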
GPT2 inh: inhibitors of human GPT2 alanine aminotransferase | Q8TD30 | Recombinant GPT2, coupled pyruvate oxidase/HRP Amplex Red fluorescence | Potency, µM (top dose mostly 57.7 µM), usual class: inhibitors | hit rate 0.25% among 100,000 | AID 1671188; further: nearly all actives have a fitted effect of over 60% in size
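GPT2 10ng/uL, a-KG 250uM, L-Ala 2mM, HEPES pH7.5 + 0.0001% Tween; 30 min RT. Then Amplex mix (PO/HRP/ThPP), 30 min RT dark, fluorescence. AOA 50uM used as positive control.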
HEK cytotox: cytotoxic compounds in HEK 293 cells. HEK 293 viability, ATP luminescence (CellTiter-Glo), 48-72 h. Potency, µM (titrated, usually from 115 µM), usual class: inhibitors. hit rate 6.6% among 94,000. AID 1345083; further: nearly all actives have a fitted effect of over 60% in size
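Pintool-delivered compounds were incubated with HEK 293 cells (250 cells/well) at 37 degree Celsius for 48 or 72 hr. ATP-dependent luminescence (CellTiter-Glo) then reported remaining viable cells.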
FLuc inh: Photinus pyralis luciferase inhibition. P08659. purified P. pyralis luciferase, luminescence, biochemical. Potency, µM (top dose mostly 115 µM), usual class: inhibitors. hit rate 2.5% among 76,000; further: nearly all actives have a fitted effect of over 65% in size
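Cell-free enzyme assay, 10nM P. pyralis luciferase, luciferin and ATP each at 10uM. Inhibition profiled over a 6-point titration, read as luminescence.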
Each line names hits and unclear results; the compound was inactive in the other large screens. Shown are actives, neighbours in structure and some others; about 10% of the full set was active somewhere. Unless noted, the call rests on the fitted dose curve; in most records, active means well fitted curve in the direction sought with a large enough effect; inconclusive means small, poorly fitted or top-dose-only effect, or another doubt; inactive means no such curve, though single readings can be large; an effect the other way counts as inactive or inconclusive.

CN(C)c1cc2c(cc1Sc1nc3c(N)nccc3n1CCNCC(C)(C)C)OCO2	none (no result: 3T3 cytotox, NPR1 antag, HEK cytotox, FLuc inh)
COc1cc2c(cc1Oc1cccc(N(C)C)c1)NC(=O)C21CCN(Cc2nccn2C)CC1	HEK cytotox inconclusive
CC(C)c1ccc(NC(=O)OC[C@H]2C[C@@H]3CCN2C[C@@H]3c2cc(C3CCCCC3)nn2C)cc1	3T3 cytotox 22µM, HEK cytotox 14µM
O=C(Nc1ccc2n(c1=O)C[C@H]1C[C@@H]2CN(CC2CCCCC2)C1)C1CCCCC1	3T3 cytotox inconclusive, GPT2 inh inconclusive, HEK cytotox 56µM
COc1ccccc1-c1cc([C@H]2CN3CC[C@H]2C[C@@H]3COC(=O)Nc2ccccc2)nc(C)n1	3T3 cytotox inconclusive, HEK cytotox inconclusive
COc1cc2c(cc1OC1CCCC1)NC(=O)C21CCN(c2ncc(F)cn2)CC1	3T3 cytotox 89µM, HEK cytotox 89µM
CCCS(=O)(=O)NC[C@H]1C[C@@H]2CCN1C[C@@H]2c1cc(C(CC)CC)nc(-c2ccncc2)n1	3T3 cytotox inconclusive, NPR1 antag inconclusive, HEK cytotox inconclusive
CCOC(=O)[C@H]1CN(C(=O)OCC(C)(C)C)[C@]2(C)C(=O)N(CCO)c3ccccc3[C@H]12	HEK cytotox inconclusive (no result: NPR1 antag, FLuc inh)
COc1ccccc1-c1cc([C@H]2CN3CC[C@H]2C[C@@H]3CNC(=O)CCC(=O)O)nc(C)n1	none
Cc1sc2c(c1C)C(c1ccc(Cl)cc1)=NC(CC(=O)OC(C)(C)C)c1nnc(C)n1-2 (centres undefined)	none (no result: 3T3 cytotox, NPR1 antag, HEK cytotox, FLuc inh)
COc1ccccc1-c1cc([C@H]2CN3CC[C@H]2C[C@@H]3COC(=O)Nc2ccc(C(C)C)cc2)nc(C)n1	3T3 cytotox inconclusive, HEK cytotox 5µM, FLuc inh 18µM
CC(=O)c1ccc(NC(=O)NC[C@H]2C[C@@H]3CCN2C[C@@H]3c2cc(-c3cccs3)nc(C)n2)cc1	3T3 cytotox inconclusive, HEK cytotox 89µM
COc1cc2c(cc1OCc1ccccc1)N([S+](=O)([O-])c1cccnc1)CC21CCN(C)CC1	3T3 cytotox 14µM, HEK cytotox inconclusive
Cc1nc(-c2cccs2)cc([C@H]2CN3CC[C@H]2C[C@@H]3CNS(=O)(=O)c2ccccc2)n1	3T3 cytotox 20µM, HEK cytotox 28µM
Cc1nc(-c2cccs2)cc([C@H]2CN3CC[C@H]2C[C@@H]3CO)n1	3T3 cytotox 16µM
CCOC(=O)[C@H]1CN(C(=O)c2ccc(Cl)cc2)[C@]2(C)C(=O)N(CCOC(C)=O)c3ccccc3[C@H]12	HEK cytotox inconclusive (no result: NPR1 antag, FLuc inh)
COc1cc2c(cc1OC1CCCC1)NC(=O)C21CCN(Cc2ccccc2)CC1	3T3 cytotox 89µM, HEK cytotox inconclusive
CSCC(=O)Nc1ccc2n(c1=O)C[C@H]1C[C@@H]2CN(C(=O)COc2ccccc2)C1	3T3 cytotox 79µM
COc1cc2c(cc1OCc1ccccc1)N([S+](=O)([O-])c1ccccc1C(F)(F)F)CC21CCN(C)CC1	3T3 cytotox 13µM, HEK cytotox 20µM
Cn1nc(C2CCCCC2)cc1[C@H]1CN2CC[C@H]1C[C@@H]2CO	3T3 cytotox inconclusive, HEK cytotox inconclusive
COc1cc2c(cc1Oc1cccc(N(C)C)c1)NC(=O)C21CCN(c2ncccn2)CC1	3T3 cytotox inconclusive, NPR1 antag inconclusive, HEK cytotox inconclusive
COc1ccc(NC(=O)NC[C@H]2C[C@@H]3CCN2C[C@@H]3c2cc(C3CCCC3)nn2C)cc1	3T3 cytotox inconclusive, HEK cytotox inconclusive
CN1CCC[C@@H]1Cc1c[nH]c2ccc(Nc3ncccc3[N+](=O)[O-])cc12	none (no result: 3T3 cytotox, NPR1 antag, HEK cytotox, FLuc inh)
O=C(Nc1ccccc1)N1C[C@@H]2C[C@H](C1)c1c(-c3ccccc3F)ccc(=O)n1C2	none
CCC(CC)c1cc([C@H]2CN3CC[C@H]2C[C@@H]3CNC(=O)C2CC2)nc(-c2ccncc2)n1	none
Cc1nc(-c2ccc(N(C)C)cc2)cc([C@H]2CN3CC[C@H]2C[C@@H]3COC(=O)Nc2ccc(C(C)C)cc2)n1	3T3 cytotox 3.5µM, NPR1 antag inconclusive, HEK cytotox 3.5µM, FLuc inh inconclusive
O=[S+]1([O-])NC2(CCN(Cc3cccs3)C2)COc2ccncc21 (centres undefined)	none (no result: NPR1 antag, FLuc inh)
CCCNC(=O)OC[C@H]1C[C@@H]2CCN1C[C@@H]2c1cc(-c2ccc(OC)cc2)nn1C	3T3 cytotox inconclusive, HEK cytotox inconclusive
COc1ccc2c3c1O[C@H]1[C@@H](O)C=C[C@H]4[C@@H](C2)N(C)CC[C@@]341	none (no result: 3T3 cytotox, NPR1 antag, HEK cytotox, FLuc inh)
COc1cc2c(cc1Oc1ccccc1)NC(=O)C21CCN(Cc2nccn2C)CC1	3T3 cytotox inconclusive, HEK cytotox 100µM
Cc1nc(-c2cccs2)cc([C@H]2CN3CC[C@H]2C[C@@H]3COC(=O)Nc2ccc(C(C)C)cc2)n1	3T3 cytotox 8.9µM, NPR1 antag inconclusive, HEK cytotox 5.6µM, FLuc inh inconclusive
C/C=C1/CN2CC[C@]34C(=Nc5ccc(OC)cc53)C2C[C@@H]1C4(CO)C(=O)OC (some centres undefined)	none (no result: 3T3 cytotox, NPR1 antag, HEK cytotox, FLuc inh)
Cc1nc(-c2ccccc2Br)cc([C@H]2CN3CC[C@H]2C[C@@H]3CNS(=O)(=O)c2cccs2)n1	3T3 cytotox 79µM, HEK cytotox 79µM
O=C(c1ccn[nH]1)N1[C@H]2CC[C@@H]1c1cnc(-c3ccccc3)nc1C2	none
Cc1sc2c(c1C)C(c1ccc(Cl)cc1)=N[C@@H](CC(N)=O)c1nnc(C)n1-2	none (no result: 3T3 cytotox, NPR1 antag, HEK cytotox, FLuc inh)
COc1cc2c(cc1OC1CCCC1)NC(=O)C21CCN(C(=O)Cc2ccccc2)CC1	3T3 cytotox 89µM, NPR1 antag inconclusive, GPT2 inh inconclusive, HEK cytotox 79µM
COc1cc2c(cc1OC1CCCC1)NC(=O)C21CCN(c2nc(C)cc(C)n2)CC1	3T3 cytotox inconclusive, HEK cytotox 89µM
CCOC(=O)[C@H]1CN(C(=O)OCC(C)C)[C@]2(C)C(=O)N(CCOC)c3ccccc3[C@H]12	3T3 cytotox inconclusive (no result: NPR1 antag, FLuc inh)
COc1cc2c(cc1OCc1ccncc1)NC(=O)C21CCN(C(C)=O)CC1	3T3 cytotox inconclusive
COc1ccccc1N1CCN(C(=O)[C@H]2CN3CCC2C[C@@H]3Cn2cc(-c3ccccc3)nn2)CC1 (some centres undefined)	HEK cytotox 45µM
CC(C)c1ccc(NC(=O)OC[C@H]2C[C@@H]3CCN2C[C@@H]3c2cc(C3CCCC3)nc(-c3ccncc3)n2)cc1	3T3 cytotox 4.5µM, HEK cytotox 3.5µM, FLuc inh inconclusive
CCC(CC)c1cc([C@H]2CN3CC[C@H]2C[C@@H]3CNC(=O)Nc2ccc(OC)cc2)nc(-c2ccncc2)n1	3T3 cytotox inconclusive, HEK cytotox 32µM
Cc1cccc([C@H]2C[C@@H](O)[C@@H](O)[C@@H]2NCC2CCCC2)c1	3T3 cytotox 89µM, HEK cytotox 50µM
COc1cc2c(cc1Oc1ccccc1)NC(=O)C21CCN(Cc2cccnc2)CC1	3T3 cytotox inconclusive, HEK cytotox 89µM
COc1ccc(OC)c(S(=O)(=O)N2[C@H]3CC[C@@H]2c2cnc(-c4ccccc4)nc2C3)c1	HEK cytotox inconclusive
COc1cc2c(cc1Oc1ccccc1)NC(=O)C21CCN(C(=O)c2ccccc2)CC1	3T3 cytotox inconclusive, NPR1 antag inconclusive, HEK cytotox inconclusive
